From PubChem
The list is not random: actives were taken first. Their share in the collection is about 3.4%.
Mcl1 Noxa PPI – Mcl-1/Noxa binding inhibitors, primary screen, biochemical, TR-FRET, 1536-well. Induced myeloid leukemia cell differentiation protein Mcl-1 (Homo sapiens), Q07820. TR-FRET Mcl-1/Noxa peptide binding, 2 h. inhibition, % at 21.7 µM. hit rate 1.5% among 220,000. AID 1022, 2008;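 active = compounds that cut the protein-peptide binding signal by more than 50% relative to plate controls in a single-dose test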;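 also: His-tagged Mcl-1 with rhodamine Noxa BH3 peptide and terbium anti-His antibody; 0% = Mcl-1 plus Noxa peptide wells and 100% = peptide-only wells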
Calpain2 inh – inhibitors of pig calpain II, primary screen, biochemical, fluorogenic peptide substrate, 1536-well. inhibition, % at 16 µM. purified calpain II, 30 min. hit rate 0.37% among 220,000;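 active = inhibition above about 50%, limit read from the data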
p47phox inh – p47phox/p22phox peptide binding inhibitors, primary screen, biochemical, uHTS, NADPH oxidase regulatory subunit; Neutrophil cytosol factor 1 (Homo sapiens), P14598; fluorescence polarization, 2 h; inhibition, % at 24.7 µM; hit rate 0.53% among 220,000;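 active = inhibition above about 30%, limit read from the data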;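 also: 0% = p47phox with labelled peptide and 100% = labelled peptide alone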
Target sequence (P14598 whole entry, looked up): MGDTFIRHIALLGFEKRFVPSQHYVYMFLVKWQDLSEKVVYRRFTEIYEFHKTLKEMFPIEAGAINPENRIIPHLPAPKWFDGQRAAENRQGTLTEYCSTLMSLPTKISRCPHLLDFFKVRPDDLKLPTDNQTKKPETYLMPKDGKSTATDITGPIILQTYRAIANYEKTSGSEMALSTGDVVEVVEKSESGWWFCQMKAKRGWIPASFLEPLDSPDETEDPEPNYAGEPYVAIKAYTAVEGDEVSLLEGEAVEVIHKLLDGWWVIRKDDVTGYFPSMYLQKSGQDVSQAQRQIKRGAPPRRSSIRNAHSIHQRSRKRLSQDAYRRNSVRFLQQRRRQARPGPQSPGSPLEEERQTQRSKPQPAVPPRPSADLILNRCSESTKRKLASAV
Mcl1 Bid PPI – Mcl-1/Bid binding inhibitors, primary screen, biochemical, TR-FRET, 1536-well; Induced myeloid leukemia cell differentiation protein Mcl-1 (Homo sapiens), Q07820; TR-FRET Mcl-1/Bid-Dy647 peptide binding; inhibition, % at 21.7 µM; hit rate 0.97% among 220,000;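 active = compounds that cut the binding signal by more than half at the single screening dose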;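 also: His-tagged Mcl-1 with europium anti-His antibody binding Bid BH3 peptide; 0% = Mcl-1 plus peptide wells and 100% = peptide-only wells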
14-3-3 Bad PPI – inhibitors of 14-3-3 zeta/Bad binding, primary screen, biochemical, TR-FRET, bovine 14-3-3 zeta | inhibition, % at 21.7 µM | AID 781, 2007 | hit rate 0.71% among 220,000 | TR-FRET 14-3-3zeta/Dy647-pBad peptide displacement, 1 h;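 active = inhibition above about 70%, limit read from the data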;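 also: 0% = full 14-3-3 plus peptide FRET controls and 100% = background without 14-3-3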
Mcl-1 Bim block – inhibitors of Bim peptide binding to Mcl-1, primary screen, biochemical, bead-based flow cytometry, multiplex. Bim peptide-Mcl-1 binding. inhibition, % at 10 µM. hit rate 0.1% among 190,000. AID 1009, 2008; in the data active = inhibition above about 40%;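 also: 0% = no compound tracer wells and 100% = peptide blocker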
Starred values were filed as active, the others as inactive; · = no result given; [ ] = remark or other dose.

SMILES	Mcl1 Noxa PPI	Calpain2 inh	p47phox inh	Mcl1 Bid PPI	14-3-3 Bad PPI	Mcl-1 Bim block
O=C(N/N=C/c1cccnc1)C1CC1(c1ccccc1)c1ccccc1 (stereo unspecified)	2	-12	-3	-28	-14	-1
CC1CCCN(C(=S)NC2CCCC2)C1 (stereo unspecified)	-1	-2	-9	-31	-1	2
COc1ccc(CN(C)C2c3ccccc3-c3ccccc32)cc1	11	25	-16	-24	0	-6
CCN1CCN(c2nc(Nc3ccc(NC(C)=O)cc3)nc(Nc3ccc(NC(C)=O)cc3)n2)CC1	35	8	-4	-18	1	·
CCc1ccccc1Nc1nc2ccccc2n1C(C)C	14	28	12	9	6	-4
Cc1nnc2n1NC(c1ccc(Cl)cc1)C(C(=O)N(C)C1CCCCC1)S2 (stereo unspecified)	7	-3	8	0	127*[fluorescence artefact?]	4
CC1CC(CC(=O)NC(=S)Nc2ccccc2Cl)C(=O)O1 (stereo unspecified)	26	7	-8	-27	-8	5
Cc1cc(C)cc(C(=O)Nc2ccc(N3CCCC3)cc2)c1	67*	-25	-24	-14	5	1
Cc1nc(N2CCN(c3ccccc3)CC2)[nH]c(=O)c1Cc1ccccc1	-11	16	2	-16	92*	0
Nc1c(S(=O)(=O)c2ccccc2)c2nc3ccccc3nc2n1/N=C/c1ccco1	73*	-69	-53	3	-9	4
Cc1cc(-c2ccco2)n2c(nc3ccccc32)c1C#N	-9	-44	-16	96*	-12	0
CCN=C1SC(CC(=O)Nc2ccccc2OCC)C(=O)N1CC (stereo unspecified)	-18	4	4	-1	-12	0
CC(=O)N1C=Cc2c(c(C)c3c([nH]c4ccccc43)c2C)C1	-3	12	77*	-50	-6	·
O=C(COc1ccccc1)N/N=C/c1ccc([N+](=O)[O-])o1	4	17	-2	-22	10	-3
O=C(CCC1CCCCC1)NCCN1C2=NC[C@@H](Cc3ccccc3)N2C[C@H]1Cc1ccc(O)cc1	15	27	-4	-9	-5	-3
Cc1cc([N+](=O)[O-])c(C)cc1-c1ccc(/C=N/NC(=O)Cn2nnnc2N)o1	55*	-19	-91	53*	88*	1
CN1CCN(CCCNC(=O)c2ccc(/C=C3\Sc4ccccc4N(Cc4ccc(F)cc4)C3=O)cc2)CC1	13	-105	87*	-29	74*	0
Cc1ccc(C(=O)Oc2ccccc2N2C(=O)C3CCCCC3C2=O)cc1 (stereo unspecified)	0	-31	-8	-31	6	-6
O=[N+]([O-])c1ccccc1/C=C/C=N/n1c(-c2ccc(Cl)cc2)n[nH]c1=S	15	-77	-39	8	79*	-5
CC(=O)Nc1ccc2cc3ccc(NC(C)=O)cc3nc2c1	59*	-310	-5	1	6	·
Cc1ccc(N2C(=O)CC(Cn3nc(C)cc3C)C2=O)cc1 (stereo unspecified)	11	-12	-7	91*	·	0
Cc1ccc(C(=O)Nc2nnc(CC(=O)N/N=C/c3ccncc3)s2)cc1	63*	-140	15	17	6	-2
CCOC(=O)N1CCN(C(=O)c2cccn3c(=O)c4c5c(sc4nc23)CCCC5)CC1	12	-28	-13	-18	-8	-3
Cn1ncc(Cl)c1C(=O)N1CCOCC1	-10	-26	-4	-28	-7	4
Cc1cc(NC(=O)CSc2ncnc3sccc23)no1	7	3	-6	-10	-13	-1
SMILES	Mcl1 Noxa PPI	Calpain2 inh	p47phox inh	Mcl1 Bid PPI	14-3-3 Bad PPI	Mcl-1 Bim block
COc1ccc2[nH]cc(S(=O)(=O)c3ccc(C)cc3)c2c1	6	40	5	10	5	0
COc1ccc(NC(=O)CN2CCC(C(N)=O)(N3CCCCC3)CC2)c(OC)c1	-3	-14	1	6	-5	4
C/C(=N\NC(=O)COc1ccc(C#N)cc1)c1ccccc1OC(F)F	-1	15	7	-13	9	49*
CC(NS(=O)(=O)/C=C/c1ccccc1)c1ccccc1 (stereo unspecified)	14	16	14	-32	2	0
CC1CCN(C(c2ccc(N(C)C)cc2)c2nnnn2C(C)(C)C)CC1 (stereo unspecified)	78*	16	-7	0	-2	0
Cc1ccc(S(=O)(=O)/N=C2/C=C(Sc3ncn[nH]3)C(=O)c3ccccc32)c(C)c1	94*	28	37*	26	66	11
C=CCSc1nc2sc(C)c(C)c2c(=O)n1N	-7	-3	-8	-21	3	-3
Cn1ccnc1SCC(=O)Nc1sccc1C#N	37	-73	-6	-39	0	0
CCOc1ccc(N2C(=O)C3CCCN3C2=O)cc1 (stereo unspecified)	-11	-1	-6	-17	2	0
O=C(Nc1cnn(Cc2ccc(F)cc2)c1)c1cnccn1	-5	-4	-5	-16	-10	0
CC(C)OCCCNc1ncc2c(n1)CC(c1ccccc1)CC2=O (stereo unspecified)	60*	-19	-16	-51	-15	2
O=C(CSc1cccc[n+]1[O-])Nc1cc([N+](=O)[O-])ccc1Cl	17	-5	-4	-12	-6	0
Nc1nc(SCc2ccc([N+](=O)[O-])cc2)nc2nc3c(cc12)CCCC3	5	24	-14	79*	13	2
C[C@@H](NC(=O)c1nc[nH]c1C(=O)N[C@@H](CCCCNC(=O)OC(C)(C)C)C(=O)OC(C)(C)C)c1ccccc1	-79	61*	·	-16	-12	2
Cc1c(C#N)c(NC(=O)CCl)n(Cc2cccs2)c1C	16	9	-17	-16	-2	-1
Cc1csc(NC(=O)CSc2nnc(NC(=O)COc3ccccc3)s2)n1	15	9	-12	-14	-5	-3
O=C(O)COn1c(-c2ccccc2)nc2ccc([N+](=O)[O-])cc21	55*	2	9	15	53	1
Nc1cc(-c2ccc(Cl)cc2)nn1-c1ccccc1	27	12	-2	-16	-8	-5
CN1/C(=C\C=C2/SC(=S)NC2=O)C(C)(C)c2ccccc21	-40	-45	-234	-34	-1	-7
CC(C)C[C@H](NC(=O)c1nc[nH]c1C(=O)NCCCCCNC(=O)OC(C)(C)C)C(=O)OC(C)(C)C	-40	51*	·	0	-11	-3
